Assay outcomes as filed in PubChem.
MARV entry inh = Marburg virus entry inhibition. Marburg virus pseudotyped entry inhibition, cell reporter. Potency, µM (series often up to 37.8 µM), actives largely listed as inhibitors. 300,000 tested, 1.8% active. AID 540276; calls by dose curve; tested in HEK293 cells
LASV entry inh = Lassa virus entry inhibition; Potency, µM (titrated, usually from 37.9 µM), most hits filed as inhibitors; AID 540256; 300,000 tested, 1.2% active; Lassa virus pseudotype entry inhibition, cell reporter; calls by dose curve; tested in HEK293 cells; note: nearly all actives have a fitted effect of over 50% in size
Shiga inhibitor = blocks Shiga toxin action in Vero cells. Vero cells, Shiga toxin protein synthesis inhibition reporter. inhibition, % at 38.7 µM. 290,000 tested, 9.2% active. AID 2315; in the data active = inhibition mostly above about 28%, no sharp cut-off; inactive = mostly below about 43%
AMA1 RON2 block = inhibitors of Plasmodium falciparum AMA1-RON2 interaction. AID 720542. Potency, µM (top dose mostly 58.2 µM), actives largely listed as inhibitors. AlphaScreen AMA1-biotinylated RON2 peptide binding. 360,000 tested, 0.2% active; active = well fitted inhibition curve with a large enough effect; inconclusive = small, poorly fitted or top-dose-only effect; inactive = no such curve, though single readings can be large or run the other way; note: nearly all actives have a fitted effect of over 45% in size
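AMA1 (3D7) with his tag at 25 nM final met compounds first, then biotinylated RON2 peptide at 25 nM; detection used donor plus acceptor beads, 10 µg/mL apiece, read by AlphaScreen after 30 min at room temperature.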
CHX counter = counter-screen for Shiga toxin inhibitors: cycloheximide protein synthesis inhibition; 300,000 tested, 12% active; cell reporter, cycloheximide protein synthesis inhibition counterscreen; max response, %; in the data active = max response mostly above about 13%, no sharp cut-off; inactive = mostly below about 14%; note: read at 38.3 µM for the half of the compounds with a filed dose
Numbers stand for hits; 0 = inactive; ? = inconclusive; - = not tested or not shown; + = active, no number; [ ] = remark or other dose. The entries come from a sample that favours hits as a whole.

SMILES	MARV entry inh	LASV entry inh	Shiga inhibitor	AMA1 RON2 block	CHX counter
CCOc1c(Br)cc(C(N)=O)cc1OCc1ccccc1	?	12µM	0	0	0
O=[N+]([O-])c1ccc(O)c(Nc2c([N+](=O)[O-])ccc3nonc23)c1	0	0	0	?	0
O=C(OCc1ccccc1)N1CCc2ccccc21	?	?	82	0	43
COc1ccc(C)cc1NC(=O)CCNC(=O)Cn1cnc2ccccc2c1=O	0	0	0	0	0
C=CCn1c(C)cc(C(=O)CN2NS(=O)(=O)c3ccccc3C2=O)c1C	-	-	87	0	33
CC(=O)Nc1ccc(C(=O)N(C)C(C(=O)Nc2ccccc2)c2ccccn2)cc1 (stereo not given)	0	0	0	0	0
O=C1CN(C(=O)c2cc3ccccc3o2)c2ccccc2N1	0	?	42	0	18
Brc1ccc(-c2nnc(-c3ccco3)o2)cc1	0	0	73	0	47
COc1cc2oc3cc(C#Cc4ccc(N)cc4)ccc3c(=O)c2cc1OC	-	-	-	0	-
CC1CCCC(C)N1C(=O)c1cc(-c2ccco2)on1 (stereo not given)	0	0	47	0	0
O=C(N/N=C/c1ccco1)C1CC1	0	0	0	0	0
Cc1cc2oc3c(c(=O)c2cc1C)C(c1ccc(C(C)C)cc1)N(c1nc(C)c(C)s1)C3=O (stereo not given)	0	0	-	-	-
Cc1ccc(C)c(-c2csc(N/N=C/c3ccco3)n2)c1	5µM	2µM	95	0	0
CCCNC(=O)c1nnsc1S(=O)c1ccc(Cl)cc1 (stereo not given)	?	?	0	0	36.0
CC(=O)c1cccc(S(=O)(=O)N2CCC(C(=O)Nc3cccc(C(=O)NC4CC4)c3)CC2)c1	-	-	-	0	-
COc1ccc(C2C=C(c3ccccc3)Nc3nc(NC(=O)/C=C/c4ccc(F)cc4)nn32)cc1 (stereo not given)	0	0	-	-	-
O=C(Nc1ccc(Nc2ccccc2)cc1)C1CC1	0	?	0	0	21.2
S=C(Nc1ccccc1)N1CCN(C(=S)c2ccccc2)CC1	0	?	71	0	44
CC(=O)Nc1c(-c2ccc3ccccc3c2)nc2ccccn12	-	-	104	0	21
Cc1ccc(-n2cc(C(=O)c3ccccc3O)cn2)cc1	?	3.5µM	61	0	53
COc1ccc(CNC(=O)c2ccc(C)o2)cc1	0	0	0	0	13
CC(C)(C)OC(=O)C[C@H]1C/C=C\C[C@H](CC(=O)NCCO)C(=O)NC[C@H](c2ccccc2)OC1=O	-	-	-	0	-
O=C1C=C(NCCc2cc(Br)c(O)c(Br)c2)C(=O)c2ncccc21	?	2.8µM	-	0	-
Cn1c(SCc2cccc(Br)c2)nnc1-c1ccccn1	0	0	49.9	0	22.4
CCCNC(=O)c1nnsc1S(=O)(=O)c1ccc(Cl)cc1	?	2.82µM	0	0	27.0
SMILES	MARV entry inh	LASV entry inh	Shiga inhibitor	AMA1 RON2 block	CHX counter
COc1ccc(C2=Nc3ccccc3N(C(=O)c3cccnc3)C2C(=O)NC(C)(C)C)cc1 (stereo not given)	-	-	-	0	-
Nc1nonc1-n1nnc(C(=O)N/N=C/c2ccccc2F)c1CN1CCc2ccccc21	-	-	0	0	0
CCOC(=O)[C@]12CCCC=C1N(Cc1ccco1)C(=O)[C@H](CC(=O)NCC1CCCCC1)C2	-	-	-	0	-
Cc1ccc(C(=O)Nc2ccc(S(=O)(=O)N3CCCC3)cc2)s1	-	-	0	0	14
CCOC(=O)C1C(=O)N(C(=O)c2ccc(OC)cc2)CC1c1ccccc1 (stereo not given)	0	0	0	0	9.6
Cn1c2ccccc2c2ncn(CCCN3CCOCC3)c(=O)c21	0	0	0	0	0
O=c1[nH]c(O)c(/C=C2\C=Nc3ccc(Br)cc32)[nH]1	-	-	0	0	0
CCN1C(=NCC(C)C)N[C@H](c2ccccc2)[C@H](C(=O)OC)[C@H]1C	0	0	-	-	-
CCc1nc2nc(C)c(NS(=O)(=O)c3ccc(Cl)cc3)c(=O)n2[nH]1	0	0	0	0	0
O=C1CC[C@H](O)CCN1[C@H](CSc1ccccc1)Cc1ccccc1	-	-	0	0	0
CCc1ccccc1NC(=O)Cc1c(C(=O)O)[nH]c2ccc(Cl)cc12	0	0	-	-	-
Cc1cc(C)n(-c2nc3ccccc3c(=O)n2OCc2ccc(Cl)cc2)n1	0	0	0	0	0
O=C(NNC(=O)C1CC(=O)N(Cc2ccccc2)C1)c1ccc(F)cc1 (stereo not given)	?	0	-	0	-
O=C(Nc1ccc(C(F)(F)F)cc1)c1ccc2nc[nH]c2c1	?	0	54	0	23
CCN(CC(=O)Nc1ccc(NC(C)=O)cc1)C(=O)c1ccc2c(c1)OCCO2	-	-	-	0	-
O=C(Nc1nnc(-c2ccc3c(c2)CCCC3)o1)c1c(F)cccc1F	0	0	76	0	0
COc1ccc(-c2ccc3c(N)c(C(=O)Nc4cccc(C)c4)sc3n2)cc1	0	0	0	-	43.3
CC(C)c1ccc(Nc2nccc(-c3cnn4ncccc34)n2)cc1	-	11µM	-	-	-
Cc1ccc(S(=O)(=O)N(C)C)cc1NC(=O)Nc1ccccc1F	0	0	0	0	0
C=CC[C@@H](CC(=O)N(CCO)Cc1ccccc1)C(=O)N[C@@H](C)COC(=O)[C@@H](CC=C)Cc1ccc(F)cc1	-	-	-	0	-
CCCCCCN1C[C@H](n2cc(C3CC3)nn2)[C@@H](O)C[C@@H]1c1ccc(C)cc1	-	-	-	0	-
CCc1ccccc1NC(=S)N(CCCN1CCOCC1)Cc1ccccn1	0	0	0	0	0
CC(=O)Nc1ccc(NC(=O)c2ccc(COc3ccc(C)cc3)o2)cc1	?	0	111	0	19
Cc1nc2cc(NC(=O)Nc3cccc([N+](=O)[O-])c3)ccc2n1C	?	?	-	0	46
O=C(Nc1ccc(SC(F)F)cc1)C1CC(=O)N(Cc2ccccc2)C1 (stereo not given)	0	0	26	0	15
SMILES	MARV entry inh	LASV entry inh	Shiga inhibitor	AMA1 RON2 block	CHX counter
Cc1cc(N2CCCC2=O)cc(C)c1CN1C(=O)c2ccccc2C1=O	0	0	0	0	27
CC12CCC(=O)C=C1CCC1C2C(O)CC2(C)C(c3csc(N)n3)CCC12 (stereo not given)	8.9µM	0	-	0	-
Cc1noc(-c2ccc(-c3noc(-c4ccc(F)cc4)n3)cc2)n1	-	0	-	-	-
c1ccc2c(c1)nc(N1CCOCC1)c1nnnn12	0	-	+	0	32
CCOc1ccc(CCNC(=O)Cn2ncc3c([nH]c4ccccc43)c2=O)cc1OCC	-	0	-	-	-
O=C(NNC(=O)C1CC1c1ccccc1)Nc1ccccc1 (stereo not given)	0	0	0	0	0
O=C(CC(SCCO)c1ccc2c(c1)OCO2)c1ccco1 (stereo not given)	0	0	123	0	48
Cc1ccc(OCCCCCCN2CCNCC2)cc1	14.1µM	0	-	0	-
CCN(CC)C(=O)c1[nH]cnc1C(=O)N[C@@H](CC(C)C)C(=O)OCc1ccccc1	-	-	0	0	0
Cc1cccc(C(=O)Nc2nnc(C3=COCCO3)o2)c1	0	0	0	0	0
O=C(NCc1ccccn1)c1ccc2nc(C3CCCCC3)oc2c1	0	0	31.9	0	21.7
Cc1ccc(/C=N/NC(=O)Cc2cccn2C)cc1	0	0	46	0	26
